Mcl-1 Bim block – disrupts Bim peptide binding to human Mcl-1; Bead-based flow cytometry, Bim peptide-Mcl-1 binding; Q07820; inhibition, % at 10 µM; AID 1009; 190,000 compounds, 0.1% hits; in the data active = inhibition above about 40%;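 note: 0% = no compound tracer wells and 100% = peptide blocker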
Target sequence (Q07820 whole entry, looked up): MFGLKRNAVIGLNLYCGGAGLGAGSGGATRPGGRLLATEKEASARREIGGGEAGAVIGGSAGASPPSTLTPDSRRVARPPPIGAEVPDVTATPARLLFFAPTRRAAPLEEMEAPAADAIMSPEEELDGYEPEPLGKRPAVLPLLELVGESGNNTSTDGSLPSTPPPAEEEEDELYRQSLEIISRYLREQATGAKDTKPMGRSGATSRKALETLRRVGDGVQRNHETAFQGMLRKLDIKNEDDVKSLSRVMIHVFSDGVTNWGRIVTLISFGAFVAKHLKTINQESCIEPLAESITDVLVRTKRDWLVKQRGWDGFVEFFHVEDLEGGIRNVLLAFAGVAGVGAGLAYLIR
Mcl1-Bid inh – disrupts binding of human Mcl-1 to Bid peptide. TR-FRET Mcl-1/Bid-Dy647 peptide binding, 1536-well. inhibition, % at 21.7 µM. 220,000 compounds, 0.97% hits;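 active = compounds that cut the binding signal by more than half at the single screening dose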;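 note: His-tagged Mcl-1 with europium anti-His antibody binding Bid BH3 peptide; 0% = Mcl-1 plus peptide wells and 100% = peptide-only wells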
Bcl-xL primary – Bcl-xL (human) inhibition; Q07817; GST-Bcl-xL / FITC-Bim BH3 peptide fluorescence polarization; inhibition, % at 10.9 µM; 320,000 compounds, 0.7% hits;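 active = inhibition above the mean of all tested compounds plus 3 SD, cutoff set per campaign, cut at about 30% in these data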;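 note: 0% = DMSO wells and 100% = unlabeled Bim-BH3 peptide competitor; inhibitors lower millipolarization by displacing the labeled peptide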
Target sequence (Q07817 whole entry, looked up): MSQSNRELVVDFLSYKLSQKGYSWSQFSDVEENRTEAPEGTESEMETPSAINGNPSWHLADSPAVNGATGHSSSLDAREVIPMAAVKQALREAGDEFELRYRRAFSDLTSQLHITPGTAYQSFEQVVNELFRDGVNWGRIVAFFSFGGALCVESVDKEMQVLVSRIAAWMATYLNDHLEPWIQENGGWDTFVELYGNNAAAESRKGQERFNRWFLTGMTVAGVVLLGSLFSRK
MCL1-BIM inh – MCL1-BIM-BH3 interaction inhibition (human) | 320,000 compounds, 0.68% hits | AID 2057 | GST-MCL1 / FITC-Bim-BH3 fluorescence polarization | inhibition, % at 10.9 µM;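 active = inhibition above the mean inhibition of all tested compounds plus 3 SD, set per campaign, cut at about 40% in these data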;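 note: 0% = DMSO wells and 100% = unlabeled Bim-BH3 peptide control; higher means more loss of mP so more displacement of Bim peptide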
Mcl1 Noxa PPI – disrupts binding of human Mcl-1 to Noxa peptide; Q07820; TR-FRET Mcl-1/Noxa peptide binding, 2 h; inhibition, % at 21.7 µM; 220,000 compounds, 1.5% hits;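 active = compounds that cut the protein-peptide binding signal by more than 50% relative to plate controls in a single-dose test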;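 note: His-tagged Mcl-1 with rhodamine Noxa BH3 peptide and terbium anti-His antibody; 0% = Mcl-1 plus Noxa peptide wells and 100% = peptide-only wells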
GLD-1 TGE inh – GLD-1-TGE RNA interaction inhibition (C. elegans); Q17339; purified GLD-1 + fluorescein TGE RNA, fluorescence polarization; inhibition, % at 5.96 µM; 320,000 compounds, 0.44% hits;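 active = percent inhibition above a per-plate cutoff, the plate mean of test compounds plus 3 SD, cut at about 30% in these data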;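 note: 0% = DMSO wells with GLD-1 and probe and 100% = wells lacking GLD-1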
BCLXL inh confirm – Bcl-xL (human) inhibition, MCL1 counter-screen confirmation | shares compounds with MCL1-BIM inh | GST-Bcl-xL / FITC-Bim BH3 peptide FP binding | inhibition, % at 10.9 µM | 1,700 compounds, 54% hits | AID 2166;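 active = inhibition above a cutoff equal to the mean inhibition of all tested compounds plus 3 SD, cut at about 30% in these data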;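 note: 0% = DMSO wells and 100% = unlabeled Bim BH3 control peptide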
MCL1 inh confirm – MCL1-BIM-BH3 interaction inhibition, confirmation. inhibition, % at 10.9 µM. shares compounds with MCL1-BIM inh. AID 2168. GST-MCL1 / FITC-Bim-BH3 fluorescence polarization. 1,700 compounds, 61% hits;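 active = inhibition above the average of all tested compounds plus 3 SD, cut at about 40% in these data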;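 note: 0% = DMSO wells and 100% = unlabeled Bim-BH3 control peptide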
* hit, by the source's call; nt = not tested or not shown; + = active, no number. Hits are enriched below; roughly 2.3% of the tested compounds scored in any of these assays.

SMILES	Mcl-1 Bim block	Mcl1-Bid inh	Bcl-xL primary	MCL1-BIM inh	Mcl1 Noxa PPI	GLD-1 TGE inh	BCLXL inh confirm	MCL1 inh confirm
CC(C)(C)c1ccc(C(=O)Nc2cccc3ncccc23)cc1	nt	nt	81*	90*	nt	64*	116*	143*
COc1ccc(N2CCN(C(=O)CN3C(=O)NC(C)(C4CC4)C3=O)CC2)cc1 (configuration not stated)	nt	nt	3	1	nt	2	nt	nt
CSCC(C)N1CCC(n2nccc2NC(=O)CCCc2ccccc2)CC1 (configuration not stated)	nt	nt	99*	108*	nt	45*	99*	119*
N#CC1=C(N)Oc2cc(N)ccc2C1c1ccc(F)cc1 (configuration not stated)	-4	-17	6	5	0	2	nt	nt
CC1=NN(c2cccc(C(=O)O)c2)C(=O)/C1=C\C=C\c1ccco1	0	-16	26	81*	98*	-2	30*	68*
CCOc1cccc(=O)c2c(C)n(-c3ccc(C(=O)O)cc3)c(C)c12	0	-51	59*	86*	14	29	36*	53*
CCCCn1nc(C(=O)Nc2nc3c(s2)CCCC3)c2ccccc2c1=O	-25	-24	1	3	3	6	nt	nt
CC1=CC(=Nc2c(C)n(C)n(-c3ccccc3)c2=O)C=CC1=O	nt	-114	125*	126*	21	76*	28	25
CN(Cc1ccc(F)cc1)S(=O)(=O)c1nnc(NC(=O)c2ccccc2)s1	nt	nt	4	2	nt	-1	nt	nt
COC(=O)CCC(=O)OC1(C)C(=O)C2=CN(c3ccc(OC)cc3)C(c3ccc(OC)cc3)=CC2=C(Br)C1=O (configuration not stated)	nt	nt	19	13	nt	13	nt	nt
Cc1nnc(C)c2c(C)n(-c3ccccc3N)c(C)c12	0	-61	96*	94*	5	46*	14	14
COc1ccc(N2CS(=O)CC2=O)cc1 (configuration not stated)	3	-31	0	8	-1	-3	nt	nt
Cc1cc(/C=N/NC(N)=S)c(O)c(/C=N/NC(N)=S)c1	nt	-52	+	+	-21	189*	189*	+
O=C(O)c1ccccc1C(=O)Nc1ccc(-n2nc(C(F)(F)F)cc2C(F)(F)F)cc1	nt	10	0	9	12	2	nt	nt
COc1ccccc1/C=N/NC(=O)c1ccc(NC(=O)c2cccc([N+](=O)[O-])c2)cc1	-3	-4	3	10	11	-1	nt	nt
Cc1cc2c(cc1C)NC(c1c(C)n(C)n(-c3ccccc3)c1=O)C1=C(CC(C)(C)CC1=O)N2 (configuration not stated)	0	-13	120*	135*	7	85*	8	8
CCCSCCCNC(=O)CN1C(=O)COc2ccc(S(=O)(=O)N3CCCC3)cc21	nt	nt	2	0	nt	-6	nt	nt
COc1ccc(C2CC(=O)C(C=NCCCO)=C(O)C2)cc1 (configuration not stated)	nt	nt	64*	80*	nt	22	61*	85*
Cc1nc(Cl)c2c(n1)NC1=C(O2)C(=O)CCC1	-5	-66	165*	198*	2	168*	146*	175*
Cc1ccc(N2C3=C(C(=O)CC(C)(C)C3)C(c3cn(C)nc3C)C3=C2CC(C)(C)CC3=O)cc1	nt	nt	93*	104*	nt	88*	116*	158*
NC(=O)C1CCCN(C(=O)c2ccc3c(c2)NC(=O)CS3)C1 (configuration not stated)	nt	nt	-1	2	nt	3	nt	nt
O=C(CSC(=S)N1CCCC1)N/N=C/c1c(O)[nH]c(=S)[nH]c1=O	nt	nt	nt	nt	nt	-2	nt	nt
Nc1ccc(S(=O)(=O)Nc2nc3ccccc3o2)cc1	nt	nt	16	45*	nt	3	28	47*
CN1C=CC2=C(C#N)C(N)C(C#N)(C#N)C(c3ccccc3)C2C1 (configuration not stated)	-1	-28	90*	90*	-9	46*	40*	56*
O=C(O)C1Nc2ccc(OC(F)(F)F)cc2C2C=CCC12 (configuration not stated)	nt	nt	48*	106*	nt	0	15	67*
SMILES	Mcl-1 Bim block	Mcl1-Bid inh	Bcl-xL primary	MCL1-BIM inh	Mcl1 Noxa PPI	GLD-1 TGE inh	BCLXL inh confirm	MCL1 inh confirm
CCCCC1=CC2=CC(=O)C(C)(OC(=O)CC)C(=O)C2=CN1Cc1ccc(OC)cc1 (configuration not stated)	nt	-87	21	24	-10	17	nt	nt
Cc1ccc(C)n1-c1ccccc1N	-5	-30	92*	87*	11	99*	-123	-194
CC1=Nc2ccccc2/C1=C\c1nc(-c2ccc(F)cc2)oc1O	-2	-22	+	+	2	172*	92*	141*
C=CCn1c(CSc2ccccc2[N+](=O)[O-])n[nH]c1=S	nt	nt	18	46*	nt	0	28	46*
O=C1C=C(NNC(=O)c2cccnc2)CC(c2ccco2)C1 (configuration not stated)	-2	-17	49*	54*	12	120*	13	14
CCCCn1c(=O)cc(C)n(-c2ccccc2)c1=O	nt	nt	7	10	nt	10	nt	nt
COc1ccc(-c2nn3c(-c4ccco4)nnc3s2)cc1OC	20	-30	10	-1	35	5	nt	nt
Fc1ccc(NCc2cccnc2)cc1F	-1	33	64*	71*	15	24	70*	91*
CC(NC(=O)COC(=O)c1ccccc1F)C1CC2CCC1C2 (configuration not stated)	nt	nt	nt	nt	nt	1	nt	nt
N#C/C(=C\c1ccc[nH]1)C(=O)Nc1ccccc1Cl	nt	nt	52*	47*	nt	12	26	33
CCc1ccc(CN(C)C(=O)c2ccc3c(c2)OCCO3)cc1	nt	nt	0	-2	nt	-4	nt	nt
O=C1/C(=C/c2ccco2)Oc2c1ccc(O)c2CN1CCCCC1	1	-13	79*	128*	54*	34*	132*	148*
CCCCNC(=O)Oc1c(Br)cc2sc(=O)oc2c1Br	nt	-24	30	77*	52*	12	36*	58*
COc1ccc(NC(=O)c2cc(S(=O)(=O)N3CCCCC3)c[nH]2)cc1	nt	nt	7	7	nt	4	nt	nt
Cc1ccccc1NC(=O)C(C)Sc1nnc(-c2ccncc2)n1CC1CCCO1 (configuration not stated)	nt	nt	2	-1	nt	3	nt	nt
Cc1ccc(C2C(C#N)=C(N)Oc3cc4c(cc32)OCO4)cc1 (configuration not stated)	-2	-26	-1	-6	17	1	nt	nt

Screening data deposited in PubChem BioAssay by several laboratories.
